Source: PubChem BioAssay (National Center for Advancing Translational Sciences (NCATS))
12-LOX inh – blocks human arachidonate 12S-lipoxygenase. 580,000 tested, 1.1% active. Potency, µM (top dose mostly 108 µM), for inactives: at the top dose activity change, negative = inhibition, actives largely listed as inhibitors. purified 12hLO, xylenol orange hydroperoxide absorbance. P18054; further: potency means the concentration at half of the fitted maximal effect; on the % scale 0 is the no-effect control and ±100 the full control effect
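Hydroperoxide product was detected by ferrous iron/xylenol orange as the 573 to 405 nm absorbance ratio. Arachidonic acid at 40 uM (final) was turned over for 30 min at room temperature by 150 nM human 12hLO, pH 7.0 Hepes buffer, after 15 min compound preincubation.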
JMJD2A Tudor inh – inhibitors of human JMJD2A Tudor domain | 390,000 tested, 4.4% active | O75164 | AlphaScreen JMJD2A-Tudor / H3K4me3 peptide binding | Potency, µM (doses to about 114 µM), without a hit: top-dose activity change, negative = inhibition, actives largely listed as inhibitors; further: potency means the concentration at half of the fitted maximal effect; on the % scale 0 is the no-effect control and ±100 the full control effect; nearly all actives have a fitted effect of over 50% in size
BAZ2B block – blocks human BAZ2B; AlphaScreen BAZ2B-H3K14Ac peptide displacement; Q9UIF8; Potency, µM (highest dose often 114 µM), for inactives: top-dose activity change, negative = inhibition, usual class: inhibitors; 360,000 tested, 4.4% active; further: potency means the concentration at half of the fitted maximal effect; on the % scale 0 is the no-effect control and ±100 the full control effect; nearly all actives have a fitted effect of over 60% in size
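Compounds, titrated to a top concentration of 110 uM, were incubated 30 min at room temperature with preformed BAZ2B/acetyl-K14 H3 peptide complex (50 nM each). Proximity signal was measured by AlphaScreen after 20 min with beads.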
HP1b chromo inh – HP1-beta chromodomain-methylated histone interaction inhibition; 390,000 tested, 0.56% active; Potency, µM (highest dose often 114 µM), without a hit: top-dose activity change, negative = inhibition, hits mostly inhibitors; AID 540317; AlphaScreen HP1-beta / biotin-H3K9me3 peptide binding; further: potency means the concentration at half of the fitted maximal effect; nearly all actives have a fitted effect of over 70% in size
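Compound inhibition of the preformed complex between 50 nM HP1-beta and 50 nM biotinylated H3K9me3 peptide was read by AlphaScreen. Buffer was PBS pH 7.4 with 0.01% Tween-20. Incubations ran 30 min at room temperature, with 10 ug/mL donor/acceptor beads.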
Sfp inh – Sfp phosphopantetheinyl transferase inhibition. Q9F4F7. Biochemical Sfp PPTase activity, qHTS. Potency, µM, for the others: largest response in the series, negative = inhibition, actives largely listed as inhibitors. 310,000 tested, 3.5% active. AID 1490;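 further: the enzyme is Sfp with the accession as filed and its product quenches rhodamine fluorescence; potency means the concentration at half of the fitted maximal effect; 0% = enzyme reaction without inhibitor and -100% = no enzyme wells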
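Compounds were incubated with enzyme (final 15 nM) for 15 min at room temperature before substrate addition started the reaction. Fluorescence at 525 nm excitation, 598 nm emission was recorded immediately and after 30 minutes.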
G9a inh-1 – blocks human histone lysine methyltransferase G9a. 350,000 tested, 8.8% active. Q96KQ7. Potency, µM (series often up to 102 µM), for the others: top-dose activity, negative = inhibition, hits mostly inhibitors. G9a H3K9 monomethylation, AlphaScreen, 2 h; further: potency means the concentration at half of the fitted maximal effect; on the % scale 0 is the no-effect control and ±100 the full control effect; nearly all actives have a fitted effect of over 75% in size
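AlphaScreen read-out: biotin-H3K9 peptide (500 nM) methylation by 20 nM enzyme with 20 uM SAM, 2 h at room temperature after 15 min compound preincubation; anti-monomethyl H3K9 antibody plus donor/acceptor beads, 10 min dark.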
JMJD2E inh – JMJD2E (human) demethylase inhibition, confirmation. shares compounds with JMJD2A Tudor inh. Recombinant JMJD2E, FDH-coupled NADH fluorescence (FDH is formaldehyde dehydrogenase). Potency, µM (top dose mostly 56.8 µM), inactives show top-dose activity change, negative = inhibition, hits mostly inhibitors. 140 tested, 93% active. AID 2677
Target sequence (B2RXH2 1-337 limits assumed): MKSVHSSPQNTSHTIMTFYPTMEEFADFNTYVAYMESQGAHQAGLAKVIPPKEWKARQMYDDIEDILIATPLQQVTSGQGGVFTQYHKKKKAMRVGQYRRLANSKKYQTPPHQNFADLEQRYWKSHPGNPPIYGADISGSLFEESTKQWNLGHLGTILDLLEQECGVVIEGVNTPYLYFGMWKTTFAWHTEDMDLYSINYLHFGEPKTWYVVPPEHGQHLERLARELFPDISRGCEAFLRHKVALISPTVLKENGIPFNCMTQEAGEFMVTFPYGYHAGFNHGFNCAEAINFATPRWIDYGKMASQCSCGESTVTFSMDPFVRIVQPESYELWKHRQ
FDH inh – counter-screen for JMJD2E inhibitors: Pseudomonas putida formaldehyde dehydrogenase. shares compounds with JMJD2A Tudor inh. FDH enzyme assay, NADH fluorescence kinetic. Potency, µM (doses to about 56.7 µM), for the others: at the highest dose activity, negative = inhibition, usual class: inhibitors. 140 tested, 10% active
Target sequence (P46154 whole entry, looked up): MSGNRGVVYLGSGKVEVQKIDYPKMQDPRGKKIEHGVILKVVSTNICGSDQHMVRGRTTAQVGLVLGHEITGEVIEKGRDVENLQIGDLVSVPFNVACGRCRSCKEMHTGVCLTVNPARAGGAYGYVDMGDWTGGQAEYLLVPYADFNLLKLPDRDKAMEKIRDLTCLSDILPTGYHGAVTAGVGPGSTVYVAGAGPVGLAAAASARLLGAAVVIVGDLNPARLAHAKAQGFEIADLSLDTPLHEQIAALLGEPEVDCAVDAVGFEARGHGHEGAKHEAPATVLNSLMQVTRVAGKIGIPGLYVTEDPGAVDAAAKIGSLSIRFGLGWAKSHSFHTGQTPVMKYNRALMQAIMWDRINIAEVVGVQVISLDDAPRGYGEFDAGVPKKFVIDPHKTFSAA
G9a inh-2 – confirmation of human histone methyltransferase G9a inhibitors. shares compounds with JMJD2A Tudor inh. G9a H3K9 monomethylation, AlphaScreen, 2 h. Potency, µM, usual class: inhibitors. 370 tested, 89% active. AID 588344; further: potency means the concentration at half of the fitted maximal effect; nearly all actives have a fitted effect of over 65% in size
RGS4 confirm – inhibits human RGS4, hit validation; shares compounds with JMJD2A Tudor inh; RGS4 GAP activity, Transcreener GDP fluorescence polarization; Potency, µM, usual class: inhibitors; 25 tested, 80% active; AID 602388
An asterisk follows results filed as active; ? = inconclusive; / = not tested or not shown; [ ] = another dose, or the depositor's remark. Most compounds without a hit are left out; they make up all but 8.7% or so of the library. The call rests on the fitted dose curve; in most records, active means well fitted curve in the direction sought with a large enough effect; inconclusive means small, poorly fitted or top-dose-only effect, or another doubt; inactive means no such curve, though single readings can be large; an effect the other way counts as inactive or inconclusive.

SMILES	12-LOX inh	JMJD2A Tudor inh	BAZ2B block	HP1b chromo inh	Sfp inh	G9a inh-1	G9a inh-2	others
CCC(C)[C@H]1CNCCN1CC1(c2ccccc2)CC1 (stereo partly drawn)	2%	-22%	10%	38%	/	13%[2.33 µM]	/
Cc1ccccc1NCc1ccc(O)c2ncccc12	?	28µM*	50µM*	?	3%	1.1µM*	/	JMJD2E inh=1.4µM*;FDH inh=-13%
Cc1nc2c(cnn2C(C)C)cc1C(=O)N(C)Cc1cccc(Cl)c1	-3%	/	/	/	/	/	/
CCOC(=O)N1CCc2c(sc(NCc3cccs3)c2C(=O)Nc2cc(Cl)ccc2OC)C1	?	?	-24%	19%	/	1.1µM*	2.3*
CC(C)c1ccc(Nc2c(-c3ccco3)nc3ccccn23)cc1	?	?	?	-9%	/	?	/	RGS4 confirm=?
CCN(CC)c1ccc(NC(=O)c2ccco2)c(C)c1	-26%	-36%	-12%	-8%	25%	?	/
CCN(CC)c1ccc(NC(=O)c2cc(Cl)ccc2OC)cc1	?	45µM*	?	35µM*	-9%	2.5µM*	1.4*
CC(=O)Nc1ccc(NC(=O)C(C)n2nnc(-c3ccc(C(C)C)cc3)n2)cc1 (stereo not drawn)	-24%	/	/	/	/	/	/
COc1ccc(C)cc1NC(=O)C(NCC(O)c1ccccc1)c1ccccc1 (stereo not drawn)	-23%	10µM*	22µM*	?	?	2.8µM*	14*
COc1ccc(O)c(CNc2ccccc2F)c1	-17%	-29%	/	3%	6%	?	28*
CN(C)c1ccc(CNc2ccc3c(c2)ncn3C)cc1	3%	18µM*	18µM*	20µM*	-1%	?	10*
C/C(CC(C)(C)C1CCCCC1)=N\NC(N)=S	?	-27%	-37%	-14%	4%	?	/
Cc1ccc(-c2nc3ccccn3c2Nc2ccc3c(c2)OCO3)o1	?	50µM*	35µM*	?	/	7.9µM*	/	RGS4 confirm=?
Cc1ccc(NC(=O)CCSCCC(=O)Nc2ccc(C)c(C)c2)cc1C	-75%	-11%	-31%	22%	5%	24%[12.7 µM]	/
C/C(=N\NC(=O)c1ccco1)c1ccc(NC(=O)c2cccs2)cc1	0%	-16%	5%	4%	-7%	1%[59 µM]	/
CC(=O)NNC(=O)COC(=O)c1ccccc1Sc1ccccc1C#N	5%	/	/	/	/	/	/
COCC(C)NS(=O)(=O)c1c(C)c(C)c(C)c(C)c1C (stereo not drawn)	23%	/	/	/	/	/	/
Cc1ccnc(NC(c2cccnc2)c2ccc3cccnc3c2O)c1 (stereo not drawn)	?	22µM*	7.1µM*	?	?	6.3µM*	/	JMJD2E inh=32µM*;FDH inh=?
CCCCCC(=O)Nc1cccc(C2=NOC3(C2)C[C@@H](C(N)=O)N(C(=O)c2ccc(OC)cc2)C3)c1 (stereo partly drawn)	-8%	-35%	?	10%	6%	-47%[59 µM]	/
COc1ccc(Br)cc1CN1CCCCCCC1	?	4µM*	50µM*	?	?	2.8µM*	13*
Cc1cccc(-n2nc3c(c2NC(=O)c2ccco2)CS(=O)C3)c1C (stereo not drawn)	-2%	4%	-30%	37%	16%	?	/
CC(=O)N(C)Cc1ccc(F)cc1	14%[176 µM]	/	/	/	/	/	/
COC(=O)c1c(-c2cccs2)csc1NC(=O)COc1ccc(C(C)C)cc1	-25%	-24%	-11%	?	/	2.2µM*	8.1*
COC(=O)c1ccc(COC(=O)c2cc(F)c(F)cc2Cl)cc1	7%	/	/	/	/	/	/
O=C1CCC(=O)N1c1ccc(NC2CCN(Cc3ccccc3)CC2)c([N+](=O)[O-])c1	-11%	-25%	0%	-2%[57 µM]	1%	12%	/
SMILES	12-LOX inh	JMJD2A Tudor inh	BAZ2B block	HP1b chromo inh	Sfp inh	G9a inh-1	G9a inh-2	others
CC(=O)c1ccc(NC(=O)CSc2ccc(-c3cccs3)nn2)cc1	?	?	-21%	28%	/	2.8µM*	6.3*
CCOC(=O)c1ccccc1NC(=O)N(Cc1ccc(C)cc1)Cc1cccn1-c1nnc(N2CCCC2=O)s1	-21%	10%	-2%	43%	/	0.79µM*	?
Cc1ccc2nc(N)[nH]c(=O)c2c1Sc1ccncc1	-26%[22.9 µM]	/	/	/	8%	?	11*
Cn1nnc(NC(=S)NC(=O)c2cccs2)n1	?	3.2µM*	?	-37%	-71%	0.79µM*	7.1*
COc1ccc(Cl)cc1NC(=O)c1c(NCc2cccs2)sc2c1CCCC2	?	?	-39%	-2%	/	1.4µM*	4.1*
CCN(Cc1ccncc1)Cc1c(O)ccc2cc(Br)ccc12	?	45µM*	/	?	45µM*	2µM*	2.8*	RGS4 confirm=17*
Oc1ccc(CNc2ccccc2)c2cccnc12	/	79µM*	32µM*	?	21%	1.3µM*	/	JMJD2E inh=2µM*;FDH inh=-21%
COc1ccc(N/C=C(\C#N)c2ccc(OCCCF)cc2)cc1	0%	?	?	-12%	-5%	-12%[12.7 µM]	/
CC(NS(=O)(=O)c1cccc2nsnc12)C12CC3CC(CC(C3)C1)C2 (stereo not drawn)	-18%	/	/	/	/	/	/
Cc1nc2ccc(CCO)cc2s1	10%	-6%	1%	40%	13%	1.1µM*	?
Cc1c(CC(=O)Nc2ccc(Cn3cncn3)cc2)c(=O)oc2cc(O)ccc12	8%	/	/	/	/	/	/
CCOc1ccc(-c2nc(CSCC(=O)NC3CC3)c(C)o2)cc1	-20%	-19%	-8%	23%	12%	-3%[0.0925 µM]	/
C=CC(C)(C)c1c2occc2c(O)c2ccc(=O)oc12	7%	-27%	/	8%	/	/	/
COc1ccc(OC)c(-c2csc(NC(=O)COC(=O)C3CCC3)n2)c1	-6%	-34%	-37%	12%	/	?	10*
Cc1cccc(NC(c2ccc(C)s2)c2ccc3ccc(C)nc3c2O)n1 (stereo not drawn)	?	-4%	8%	-2%	-3%	1.8µM*	0.4*
CCOc1ccc(NC(=O)c2c(NCc3cccnc3)sc3c2CCCC3)cc1	?	22µM*	-29%	-11%	/	2.8µM*	1.6*
